# Compound activity from PubChem BioAssay.
# Hits are enriched below; roughly 10% of the tested compounds scored in any of these assays.
# FLuc inh: Firefly luciferase inhibition profiling of diverse chemical library using quantitative high-throughput screening; AID 1347043, 2019; Potency, µM (doses to about 115 µM), actives largely listed as inhibitors; Luciferin 4-monooxygenase (Photinus pyralis), P08659; hit rate 2.5% among 76,000; purified P. pyralis luciferase, luminescence, biochemical; note: nearly all actives have a fitted effect of over 65% in size
#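 Cell-free enzyme assay, 10nM P. pyralis luciferase, luciferin and ATP each at 10uM. Inhibition profiled over a 6-point titration, read as luminescence.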
# HEK293 tox: Cytotoxic Profiling in HEK 293 Cell Line of Diverse Libraries Using Quantitative High-Throughput Screening | HEK 293 viability, ATP luminescence (CellTiter-Glo), 48-72 h | Potency, µM (titrated, usually from 115 µM), without a hit: at the top dose activity change, negative = cytotoxicity, hits mostly inhibitors | hit rate 6.6% among 94,000 | AID 1345083, 2018; note: nearly all actives have a fitted effect of over 60% in size
#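 Pintool-delivered compounds were incubated with HEK 293 cells (250 cells/well) at 37 degree Celsius for 48 or 72 hr. ATP-dependent luminescence (CellTiter-Glo) then reported remaining viable cells.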
# hNpr1 antagonist: Natriuretic polypeptide receptor (hNpr1) antagonism - Primary qHTS; hit rate 1.6% among 76,000; Potency, µM (doses to about 46.3 µM), without a hit: at the top dose activity change, negative = inhibition, usual class: inhibitors; HEK293 hNpr1 GloSensor cGMP, ANP-stimulated luminescence; calls by dose curve; note: nearly all actives have a fitted effect of over 60% in size
# Target sequence (P16066 whole entry, looked up): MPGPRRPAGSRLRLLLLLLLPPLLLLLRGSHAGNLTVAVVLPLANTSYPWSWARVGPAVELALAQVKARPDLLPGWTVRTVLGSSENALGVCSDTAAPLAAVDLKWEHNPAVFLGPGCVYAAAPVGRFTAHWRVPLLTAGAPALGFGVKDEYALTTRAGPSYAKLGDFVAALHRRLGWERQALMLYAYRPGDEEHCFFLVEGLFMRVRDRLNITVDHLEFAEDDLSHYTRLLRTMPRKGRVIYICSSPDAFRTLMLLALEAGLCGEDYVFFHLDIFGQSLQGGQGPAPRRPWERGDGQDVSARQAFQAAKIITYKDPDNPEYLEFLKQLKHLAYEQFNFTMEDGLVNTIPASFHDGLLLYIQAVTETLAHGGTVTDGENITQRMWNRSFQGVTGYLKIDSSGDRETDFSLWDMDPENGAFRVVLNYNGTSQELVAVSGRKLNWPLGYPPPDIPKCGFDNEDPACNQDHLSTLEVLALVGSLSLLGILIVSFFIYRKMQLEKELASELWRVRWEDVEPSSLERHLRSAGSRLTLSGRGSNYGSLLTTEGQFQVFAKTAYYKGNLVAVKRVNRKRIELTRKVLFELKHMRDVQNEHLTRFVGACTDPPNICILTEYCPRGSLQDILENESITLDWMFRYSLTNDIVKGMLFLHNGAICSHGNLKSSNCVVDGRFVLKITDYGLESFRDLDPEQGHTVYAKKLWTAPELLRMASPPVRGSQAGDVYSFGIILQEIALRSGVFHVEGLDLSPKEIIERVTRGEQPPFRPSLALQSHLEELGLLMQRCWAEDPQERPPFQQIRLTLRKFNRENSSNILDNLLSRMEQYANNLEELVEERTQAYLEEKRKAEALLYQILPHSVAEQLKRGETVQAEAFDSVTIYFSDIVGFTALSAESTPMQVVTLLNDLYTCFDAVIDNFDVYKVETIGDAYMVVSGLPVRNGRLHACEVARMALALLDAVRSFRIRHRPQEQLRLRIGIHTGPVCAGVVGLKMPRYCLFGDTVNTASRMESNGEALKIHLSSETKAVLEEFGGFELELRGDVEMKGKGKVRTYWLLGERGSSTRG
#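 Compound pre-incubated 30 min at room temperature on GloSensor-loaded HEK293 cells stably carrying hNpr1 and the pGS-40F cGMP biosensor. Stimulation uses hNppA at 0.1 nM final; luminescence is taken at baseline and 20 min post-agonist.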
# 3T3 cytotox: Cytotoxic Profiling in NIH 3T3 Cell Line of Diverse Libraries Using Quantitative High-Throughput Screening; NIH 3T3 viability, CellTiter-Glo ATP luminescence, 48-72 h; hit rate 4.3% among 94,000; Potency, µM (titrated, usually from 96.7 µM), for the others: at the highest dose activity change, negative = cytotoxicity, actives largely listed as inhibitors; note: nearly all actives have a fitted effect of over 55% in size
#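 Cytotoxicity is measured as loss of cellular ATP: NIH 3T3 cells (400/well) are exposed to compound for 48 or 72 hr at 37 °C, then CellTiter-Glo luminescence is imaged after 10 min at room temperature.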
# GPT2 inh: Primary qHTS assay for inhibitors of Glutamate pyruvate transaminase 2 (GPT2); Alanine aminotransferase 2 (Homo sapiens), Q8TD30; Recombinant GPT2, coupled pyruvate oxidase/HRP Amplex Red fluorescence; Potency, µM (doses to about 57.7 µM), inactives show top-dose activity change, negative = inhibition, most hits filed as inhibitors; hit rate 0.25% among 100,000; AID 1671188, 2021; note: nearly all actives have a fitted effect of over 60% in size
#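 GPT2 10ng/uL, a-KG 250uM, L-Ala 2mM, HEPES pH7.5 + 0.0001% Tween; 30 min RT. Then Amplex mix (PO/HRP/ThPP), 30 min RT dark, fluorescence. AOA 50uM used as positive control.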
# The depositor's hits bear a star; i = inactive; ? = inconclusive; . = not tested or not shown; [ ] = dose if it differs, or a comment. Unless noted, calls come from the whole dose curve; as a rule, active = well fitted curve in the direction sought with a large enough effect; inconclusive = small, poorly fitted or top-dose-only effect, or another doubt; inactive = no such curve, though single readings can be large; an effect the other way counts as inactive or inconclusive. % is set by controls: 0 for no effect and ±100 for the full control effect; potency is the fitted concentration of half-maximal effect.
SMILES,FLuc inh,HEK293 tox,hNpr1 antagonist,3T3 cytotox,GPT2 inh
C=C[C@H]1CN2CC[C@H]1C[C@@H]2CNCc1ccc(-c2ccccc2)cc1,i,?,0.8%[70.6 µM],?,-8.0%[88.5 µM]
CC[C@H]1CN2CC[C@H]1C[C@@H]2COC(=O)Nc1cc(OC)cc(OC)c1,i,100µM*,2.6%[70.6 µM],?,-4.3%[88.5 µM]
Cn1nc(-c2ccccc2)cc1[C@H]1CN2CC[C@H]1C[C@@H]2CNS(=O)(=O)Cc1ccccc1,i,79.4µM*,5.7%,79.4µM*,i
CCC(CC)c1cc([C@H]2CN3CC[C@H]2C[C@@H]3CNC(=O)C2CC2)nc(-c2ccncc2)n1,i,-11.1%[172 µM],-3.1%[70.6 µM],-26.1%[174 µM],0.3%[88.5 µM]
CCC(CC)c1cc([C@H]2CN3CC[C@H]2C[C@@H]3CNC(=O)C2CCC2)nc(-c2ccncc2)n1,i,-4.9%,1.0%,?,1.0%
COc1ccc(CNC[C@H]2C[C@@H]3CCN2C[C@@H]3c2cc(-c3cccs3)nn2C)cc1,i,44.7µM*,0.9%[70.6 µM],?,-3.2%[88.5 µM]
O=C(Nc1ccc2n(c1=O)C[C@H]1C[C@@H]2CN(C(=O)Nc2ccccc2)C1)c1ccncc1,i,-0.2%[172 µM],2.6%[70.6 µM],?,-24.8%[88.5 µM]
COc1ccc(NC(=O)OC[C@H]2C[C@@H]3CCN2C[C@@H]3c2cc(-c3ccccc3OC)nn2C)cc1,i,-23.8%,-2.6%,-23.9%,-5.1%
COCCN1C(=O)CS(=O)(=O)C12CCNCC2,i,-9.3%,2.6%,-6.8%,i
FC(F)(F)CN1C2CCC1CN(c1nnc(Cl)c3ccccc13)C2,.,79.4µM*,.,?,-9.6%
O=C(Nc1ccccc1)OC[C@H]1C[C@@H]2CCN1C[C@@H]2c1cc(C2CCCC2)nc(-c2ccncc2)n1,?,3.98µM*,?,7.94µM*,0.5%
Cc1nc(-c2ccc(C(F)(F)F)cc2)cc([C@H]2CN3CC[C@H]2C[C@@H]3CNS(C)(=O)=O)n1,i,?,0.9%,39.8µM*,?
CC(C)(C)c1ccc(NC(=O)OC[C@H]2C[C@@H]3CCN2C[C@@H]3c2cc(C3CCCC3)nc(-c3ccncc3)n2)cc1,?,20µM*,4.5%,20µM*,-9.8%
CCC(CC)c1cc([C@H]2CN3CC[C@H]2C[C@@H]3COC(=O)Nc2ccc(C(C)(C)C)cc2)nc(-c2ccncc2)n1,?,7.08µM*,-23.7%,5.01µM*,-0.8%
COc1cc2c(cc1OC1CCCC1)NC(=O)C21CCN(c2ccnc(C)n2)CC1,i,?,-10.0%[70.6 µM],79.4µM*,-0.5%[88.5 µM]
CCC(CC)c1cc([C@H]2CN3CC[C@H]2C[C@@H]3CNC(=O)C(C)(C)C)nc(-c2ccncc2)n1,i,?,-2.5%,?,-0.2%
COc1cc2c(cc1OCC1CC1)NC(=O)C21CCN(c2ccnc(C)n2)CC1,i,79.4µM*,-6.7%[70.6 µM],?,1.8%[88.5 µM]
CCOC(=O)[C@H]1CN(C(=O)OCc2ccccc2)[C@]2(C)C(=O)Nc3ccccc3[C@H]12,.,?,.,-24.5%[46.1 µM],0.2%[27.3 µM]
O=C(Nc1ccc(=O)n2c1[C@@H]1C[C@@H](CN(S(=O)(=O)c3ccccc3)C1)C2)c1cccnc1,i,?,0.6%,i,i
Cn1nc(-c2ccc3ccccc3c2)cc1[C@H]1CN2CC[C@H]1C[C@@H]2CNS(=O)(=O)c1cccs1,?,?,-3.8%,20µM*,-29.7%
Cc1nc(-c2ccc(N(C)C)cc2)cc([C@H]2CN3CC[C@H]2C[C@@H]3COC(=O)Nc2ccc(C(C)C)cc2)n1,?,3.55µM*,?,3.55µM*,-1.1%
Cc1nc(-c2ccc(F)cc2)cc([C@H]2CN3CC[C@H]2C[C@@H]3CNS(=O)(=O)Cc2ccccc2)n1,i,35.5µM*,3.5%,79.4µM*,i
CCC1NC(=O)C2C(Cl)C(Cl)CN2C(=O)C(CC)NC(=O)CC(c2ccccc2)NC(=O)C(CO)NC1=O (stereo not drawn),.,.,.,.,i
CC(C)c1ccc(NC(=O)OC[C@H]2C[C@@H]3CCN2C[C@@H]3c2cc(C3CCCC3)nc(-c3ccncc3)n2)cc1,?,3.55µM*,-24.1%,4.47µM*,i
Cn1nc(-c2ccc3ccccc3c2)cc1[C@H]1CN2CC[C@H]1C[C@@H]2COC(=O)Nc1ccccc1,?,20µM*,-7.9%,17.8µM*,?
SMILES,FLuc inh,HEK293 tox,hNpr1 antagonist,3T3 cytotox,GPT2 inh
Cc1cccc(NC(=O)NC2N=C(c3ccccc3)c3ccccc3N(CC(=O)c3ccccc3C)C2=O)c1 (stereo not drawn),.,.,.,.,-3.4%
CCCNC(=O)OC[C@H]1C[C@@H]2CCN1C[C@@H]2c1cc(C(CC)CC)nc(-c2ccncc2)n1,i,?,?,39.8µM*,2.2%
O=C(Cc1cccc(Cl)c1)N1CCN(Cc2ccccc2-c2ccccc2F)CC1,.,?,.,?,0.7%
Cn1nc(C2CCCCC2)cc1[C@H]1CN2CC[C@H]1C[C@@H]2CO,i,?,0.5%[70.6 µM],?,1.8%[88.5 µM]
COc1cc2c(cc1OC1CCCC1)NC(=O)C21CCN(Cc2ccncc2)CC1,i,?,-5.9%[70.6 µM],?,-0.8%[88.5 µM]
CCOC(=O)[C@H]1CN(C(=O)c2ccc(SC)cc2)[C@]2(C)C(=O)N(CC3CC3)c3ccccc3[C@H]12,.,?,.,?,-5.2%[27.3 µM]
COc1ccc(NC(=O)OC[C@H]2C[C@@H]3CCN2C[C@@H]3c2cc(C3CCCC3)nc(-c3ccncc3)n2)cc1,i,14.1µM*,?,?,i
COc1cc2c(cc1OCC1CC1)NC(=O)C21CCN(c2cc(NC3CC3)ncn2)CC1,i,89.1µM*,-8.7%[70.6 µM],25.1µM*,-3.1%[88.5 µM]
CCC(CC)c1cc([C@H]2CN3CC[C@H]2C[C@@H]3CNC(C)=O)nc(-c2ccncc2)n1,i,100µM*,?,44.7µM*,-2.4%[88.5 µM]
COc1cc2c(cc1OC1CCCC1)NC(=O)C21CCN(c2cc(NC3CC3)ncn2)CC1,i,?,-13.1%,?,3.2%
COc1ccc(-c2cc([C@H]3CN4CC[C@H]3C[C@@H]4COC(=O)NC(C)C)n(C)n2)cc1,i,-28.3%[172 µM],-2.6%[70.6 µM],-22.9%[174 µM],i
Cn1nc(-c2ccccc2)cc1[C@H]1CN2CC[C@H]1C[C@@H]2CNS(=O)(=O)c1cccs1,i,?,-15.9%[70.6 µM],?,i
O=[N+]([O-])c1ccc(Cl)nc1N1CC2CCC(C1)N2CC(F)(F)F,.,39.8µM*,.,?,?
Cc1nc(-c2ccccc2)cc([C@H]2CN3CC[C@H]2C[C@@H]3CNS(C)(=O)=O)n1,i,-21.2%[172 µM],-9.0%[70.6 µM],?,i
